AmpC inh detg = AmpC beta-lactamase inhibition with detergent present; P00811; 0.041% of 370,000 active; AmpC hydrolysis of nitrocefin, absorbance 480 nm, 0.01% Triton; Potency, µM (doses to about 114 µM), without a hit: top-dose activity change, negative = inhibition, usual class: inhibitors;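 note: 0% = no-compound wells and -100% = no-enzyme wells; nearly all actives have a fitted effect of over 25% in size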
Target sequence (P00811 whole entry, looked up): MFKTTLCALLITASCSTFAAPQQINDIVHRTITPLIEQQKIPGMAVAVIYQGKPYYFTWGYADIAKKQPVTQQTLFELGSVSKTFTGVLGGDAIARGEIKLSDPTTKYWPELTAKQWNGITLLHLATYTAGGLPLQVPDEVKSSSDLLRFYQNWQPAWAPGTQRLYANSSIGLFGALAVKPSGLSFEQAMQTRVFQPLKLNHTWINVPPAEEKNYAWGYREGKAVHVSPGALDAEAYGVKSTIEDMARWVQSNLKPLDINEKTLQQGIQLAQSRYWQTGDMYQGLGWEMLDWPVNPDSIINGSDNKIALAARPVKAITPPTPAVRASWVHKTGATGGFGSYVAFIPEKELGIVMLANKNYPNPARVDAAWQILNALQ
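AmpC (5.3 nM in the dispensed reagent) in 20 mM phosphate pH 7.0 with 0.01% (detergent screen) or 0.0001% Triton X-100 was preincubated with compounds for 15 min at room temperature. Nitrocefin was then added from an 800 uM solution, and hydrolysis was followed at 480 nm.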
Sm TGR block = blocks Schistosoma mansoni thioredoxin glutathione reductase; Q962Y6; purified TGR, DTNB reduction, TNB absorbance 405 nm; Potency, µM (highest dose often 114 µM), for inactives: top-dose activity change, negative = inhibition, hits mostly inhibitors; 3% of 360,000 active; AID 485364; note: nearly all actives have a fitted effect of over 60% in size
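TGR 20 nM + NADPH 100 uM (dispensed conc.), cpd preinc 15 min RT; start with NADPH (500 uM addition) then DTNB (15 mM addition). Kinetic TNB absorbance, 405 nm filter. Four-parameter Hill fit across titration.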
AMA1 RON2 block = inhibitors of Plasmodium falciparum AMA1-RON2 interaction | AlphaScreen AMA1-biotinylated RON2 peptide binding | Potency, µM (highest dose often 58.2 µM), for inactives: at the top dose activity change, negative = inhibition, actives largely listed as inhibitors | 0.2% of 360,000 active;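 note: 0% = vehicle wells and -100% = peptide control; nearly all actives have a fitted effect of over 45% in size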
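AMA1 (3D7) with his tag at 25 nM final met compounds first, then biotinylated RON2 peptide at 25 nM; detection used donor plus acceptor beads, 10 µg/mL apiece, read by AlphaScreen after 30 min at room temperature.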
AmpC no deterg = AmpC beta-lactamase inhibition without detergent | AmpC nitrocefin hydrolysis, absorbance 480 nm, 0.0001% Triton | Potency, µM (top dose mostly 57.1 µM), inactives show top-dose activity change, negative = inhibition, most hits filed as inhibitors | AID 485341 | 0.52% of 330,000 active | P00811;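 note: plate controls were no compound for no effect and no enzyme for full effect; nearly all actives have a fitted effect of over 20% in size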
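20 mM phosphate pH 7.0 + 0.01% (detergent screen) or 0.0001% Triton X-100; 5.3 nM AmpC reagent; cpd preinc 15 min RT; nitrocefin (800 uM stock) to start; A480 q20 s × 4 min; Activity was normalised to no-enzyme and no-compound control wells.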
RE007 growth inh = less growth of the S. pombe RE007 Vpr strain. Potency, µM (series often up to 92.2 µM), for the others: top-dose activity change, negative = less growth, actives largely listed as inhibitors. S. pombe RE007 Vpr strain, BacTiter-Glo ATP luminescence, 24 h. AID 651644. 0.21% of 360,000 active; active = well fitted falling curve with a large enough effect; inconclusive = small, poorly fitted or top-dose-only effect; inactive = no such curve, though single readings can be large or run the other way; note: nearly all actives have a fitted effect of over 50% in size
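Fission yeast strain RE007, carrying one chromosomally integrated HIV-1 vpr copy, was seeded at OD 0.01 in PMG+AL medium with 23 nL pinned compound. After 24 h at 30 °C and 99% humidity, viability was read by BacTiter-Glo luminescence.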
The depositor's hits bear a star; ? = inconclusive; nt = not tested or not shown. Only some compounds are listed: those with a hit (about 3.2% of all), similar ones and a draw of the others. Unless noted, calls come from the whole dose curve; as a rule, active = well fitted curve in the direction sought with a large enough effect; inconclusive = small, poorly fitted or top-dose-only effect, or another doubt; inactive = no such curve, though single readings can be large; an effect the other way counts as inactive or inconclusive. Unless noted, % is set by controls: 0 for no effect and ±100 for the full control effect; potency is the fitted concentration of half-maximal effect.

SMILES	AmpC inh detg	Sm TGR block	AMA1 RON2 block	AmpC no deterg	RE007 growth inh
Cc1ccc(NC(=O)CSc2nc(N)c3cc4c(nc3n2)CCCC4)cc1	-5.3%	3.4%	29.6%	14.1µM*	-15.5%
O=C(COC(=O)C1CC(=O)N(Cc2ccco2)C1)Nc1ccccc1[N+](=O)[O-] (stereo not given)	0.0%	-1.2%	0.8%	-5.6%	29.9%
CCC(=O)N1c2ccc(S(=O)(=O)CCC(=O)N3CCN(c4ccc(F)cc4)CC3)cc2CC1C (stereo not given)	-1.0%	5.62µM*	nt	nt	nt
O=C(O)C=C(Br)Br	?	50.1µM*	12.8%	-1.6%	2.4%
Cc1cc(=O)n(Cc2c(F)cccc2Cl)c2c1c(C)nn2-c1cccc(F)c1	18.6%	3.1%	nt	nt	nt
COc1ccccc1NC(=O)c1c(NCc2ccc(C)o2)sc2c1CCCCC2	2.1%	2µM*	nt	nt	nt
Cn1cccc1Cc1nnc(SCC(=O)NCC2CCCO2)n1CCc1ccccc1 (stereo not given)	?	-10.1%	3.5%	57.3%	-14.7%
CCC(C)NC(=O)Cn1c(=O)n(Cc2ccc(C(=O)NCCCOC)cc2)c(=O)c2ccccc21 (stereo not given)	-6.3%	2.1%	nt	nt	nt
CCOC(=O)C1CCN(S(=O)(=O)c2cc(-c3onc(C)c3C)ccc2C)CC1	2.2%	5.9%	nt	nt	nt
CCc1cccc(-n2nnc(S(=O)(=O)c3ccc(OC)cc3)c2C)c1	19.0%	6.5%	nt	nt	nt
CCS(=O)(=O)c1nc(S(=O)(=O)c2ccc(C)cc2)c(N2CC(C)OC(C)C2)s1 (stereo not given)	-4.5%	-20.2%	5.3%	75.1%	-6.3%
O=C1C(Nc2ccccc2)=C/C(=N/S(=O)(=O)c2cccs2)c2ccccc21	-5.2%	?	?	10µM*	?
O=C1c2ccccc2CC1Sc1nnc(-c2ccccn2)o1 (stereo not given)	?	44.7µM*	107.3%	-14.6%	9.9%
CC1(C(=O)Nc2ccc3c(c2)OCCO3)CN(S(C)(=O)=O)CC(=O)N1CCCN1CCOCC1 (stereo not given)	nt	nt	2.9%	nt	8.9%
O=C(NCc1cccc(Cl)c1)c1ccc2c(Cl)c3c(nc2c1)CCCC3	?	0.9%	nt	nt	nt
Nc1cccc2c1C(=O)N(C(=O)/C=C/c1cccc(F)c1)C2=O	-2.7%	6.31µM*	6.5%	-54.6%	?
COc1ccc(N2CCN(C(=O)c3cn(C4CCCCC4)c(=O)c4c3c3ccccc3n4C)CC2)cc1	4.4%	0.5%	nt	nt	nt
CC(C)Oc1ccc(C(=O)CCN2CCOCC2)cc1	nt	nt	-2.3%	nt	?
Cc1cc(/C=C2\C(=O)NC(=O)N(c3ccccc3F)C2=O)c(C)n1-c1cc(C(=O)O)cc(C(=O)O)c1	0.5%	8.91µM*	0.0%	-19.1%	nt
Cc1ccc(S(=O)(=O)c2nc(-c3ccccc3)oc2SCC(=O)NCC2CCCO2)cc1 (stereo not given)	-6.4%	-12.3%	-4.3%	83.6%	-3.3%
O=C(/C=C/c1cccc(Br)c1)N1CCN(c2cccc(C(F)(F)F)c2)CC1	-5.6%	0.4%	-0.4%	-3.9%	4.6%
COc1ccc(/C=C\c2onc(C)c2S(=O)(=O)N2CCC(C(=O)Nc3cccc(Cl)c3)CC2)cc1	-6.7%	6.2%	nt	nt	nt
Cc1ccc2nc(N3CCN(c4ccccc4F)CC3)c3nnnn3c2c1	0.3%	0.2%	nt	nt	nt
CCOC(=O)c1cc2c(=O)n3ccccc3nc2n(CCOC)c1=NC(=O)c1c(-c2ccccc2Cl)noc1C	6.2%	0.8%	nt	nt	nt
COc1ccc(-n2c(CCC(=O)O)ccc2-c2ccccc2)c(OC)c1	-6.2%	8.91µM*	nt	nt	nt
SMILES	AmpC inh detg	Sm TGR block	AMA1 RON2 block	AmpC no deterg	RE007 growth inh
Cc1cccc(NC2=C(Cl)C(=O)OC2OC(=O)c2ccco2)c1 (stereo not given)	-1.1%	14.1µM*	-5.9%	-24.5%	-10.7%
COc1ccccc1C(CNC(=O)c1oc2ccccc2c1C)N1CCCC1 (stereo not given)	3.0%	31.6µM*	-1.1%	-11.4%	-11.3%
O=[N+]([O-])c1ccc(Sc2nc3ccccc3o2)c([N+](=O)[O-])c1	?	3.98µM*	26.7µM*	-23.7%	?
C/C=C\C=C/C(=O)Nc1cccc(C2=NOC3(C2)C[C@H](C(N)=O)N(C(=O)Cc2ccc([N+](=O)[O-])cc2)C3)c1 (stereo not given in full)	-0.8%	1.12µM*	4.3%	69.9%	-6.2%
COc1ccc(N2C(=O)C(Cl)=C(Nc3ccc(OC)cc3OC)C2=O)cc1	-1.2%	28.2µM*	-5.5%	-2.7%	11.9%
Cc1ccc(C)c(NS(=O)(=O)c2c(C)ccc3nsnc23)c1	-9.2%	0.0%	-8.9%	-45.2%	10.6%
O=C(CSc1ccc2ccccc2c1)NCCc1ccc(O)c(O)c1	?	11.2µM*	-16.3%	-33.5%	14.2%
COc1ccc2oc(-c3ccc(C)c(NC(=O)Cc4ccc(Cl)cc4)c3)nc2c1	-1.0%	-10.7%	nt	nt	nt
COc1ccc(C(=O)COC(=O)/C=C/c2ccco2)cc1F	-2.5%	22.4µM*	-5.8%	-29.1%	-7.4%
O=C(CCCN1C(=O)c2cccnc2Oc2ccc(Cl)cc21)N1CCCCC1	-3.2%	12.6µM*	-10.9%	38.4%	14.4%
Cc1cccc(NC(=O)c2cc(S(=O)(=O)NCc3ccc4c(c3)OCO4)ccc2F)c1C	3.6%	5.0%	nt	nt	nt
CCOC(=O)c1ccc(-n2c(CCC(=O)O)ccc2-c2ccccc2)cc1O	11.3%	17.8µM*	nt	nt	nt
CCCSc1nnc(NC(=O)Nc2ccc(F)cc2)s1	-0.6%	89.1µM*	-1.2%	-23.2%	1.2%
Clc1ccc(-c2nc3nc4ccccc4nc3n2Cc2ccco2)cc1	3.3%	20µM*	5.8%	-23.9%	25.9%
Cc1ccc(C(=O)O)cc1N1CCCC1=O	2.5%	4.4%	7.4%	-6.6%	0.0%
CN(C)c1ccc(CNC(=O)C2CCN(S(=O)(=O)c3ccc4[nH]c(=O)ccc4c3)CC2)cc1	3.4%	-1.8%	nt	nt	nt
CCOC(=O)c1cc(C)sc1/N=C/C1C(=O)NC(=S)NC1=O	0.3%	4.47µM*	-22.9%	-30.5%	1.0%
O=C(NC1(C(F)(F)F)NC(=O)N(Cc2ccccc2)C1=O)c1cccnc1 (stereo not given)	?	2.0%	9.9%	0.3%	1.1%
O=C(O)CCc1ccc(-c2ccc(Br)cc2)n1-c1cccc(O)c1	0.5%	31.6µM*	-15.1%	-39.0%	-10.6%
CCCc1nnc2n1N=C(c1ccc(C)cc1)CS2	?	44.7µM*	-7.9%	27.9%	1.7%
O=C(CSc1ccc2nnc(CCNC(=O)c3ccccc3)n2n1)NCc1ccco1	2.9%	41.8%	-8.8%	-16.0%	-6.1%
COc1ccc(Cl)cc1NC(=S)NCCc1ccc(S(N)(=O)=O)cc1	9.1%	2.82µM*	-1.0%	-17.2%	11.1%
Oc1c(C(c2ccccc2Cl)N2CCCC2)ccc2cccnc12 (stereo not given)	2.6%	?	-16.0%	-31.6%	?
